Several values for one entry are separate records, joined by “and”; a condition that tells them apart may be missing. Equal values may be shown once. Records with an inconclusive call do not appear. A call without a number means that no potency is given here. Where a structure was tested more than once in an assay, its records may differ in their call. Activity calls are given as the source filed them. Unless noted, calls follow the shape of the dose curve; as a rule, active = well fitted curve in the direction sought with a large enough effect in the repeat runs; inconclusive = weak or mixed curves; inactive = no such curve, though single readings can be large; an effect the other way counts as inactive or inconclusive.
Experiments:
[1] = qHTS assay to identify small molecule agonists of the RXR signaling pathway - cell viability counter screen (AID 1159529); also: nearly all actives have a fitted effect of over 50% in size; also: potency is read from the fitted curve at half-maximal effect
Outline: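 Tox21 10K compounds were tested for cytotoxicity against GeneBLAzer RXR-alpha HEK 293T cells grown in 2% charcoal-stripped FBS. Exposure lasted 16 hr at 37 C, 5% CO2; viability read by CellTiter-Glo luminescence.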

[2] = qHTS assay to identify small molecule antagonists of the retinoid acid receptor (RAR) signaling pathway - cell viability counter screen (AID 1159551); also: nearly all actives have a fitted effect of over 35% in size
Outline: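 Cytotoxicity counter screen: ATP content quantified by CellTiter-Glo luminescence in C3RL4 cells treated 6 hr at 37 C with compound and retinol (1 uM final). Cells plated at 1,000/well and cultured overnight before dosing.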

[3] = qHTS assay to identify small molecule antagonists of the retinoic acid receptor (RAR) signaling pathway (AID 1159552; also: nearly all actives have a fitted effect of over 50% in size; also: potency is read from the fitted curve at half-maximal effect)
Outline: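 Overnight-plated C3RL4 reporter cells get compound, then retinol to 1 uM final; plates sit 6 hr at 37 C, 5% CO2. A luciferase reagent is added and light output recorded after 30 min at room temperature.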

[4] = qHTS assay to identify small molecule agonists of the retinoic acid receptor (RAR) signaling pathway (AID 1159553); conditions: C3RL4 RARE luciferase reporter, agonist, 6 h; activation: at 73.3 µM (top of the series) unless noted
Outline: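 Luminescence was measured 30 min after luciferase reagent addition at room temperature. Before that, C3RL4 reporter cells (1,000 per well, plated overnight) were treated with compound for 6 hr at 37 C and 5% CO2.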

[5] = biological target: Luciferin 4-monooxygenase (Photinus pyralis) (UniProt P08659); test: qHTS assay to identify small molecule inhibitors of firefly luciferase (AID 1224835); also: nearly all actives have a fitted effect of over 25% in size
Luciferin 4-monooxygenase (Photinus pyralis), sequence (P08659 whole entry, looked up): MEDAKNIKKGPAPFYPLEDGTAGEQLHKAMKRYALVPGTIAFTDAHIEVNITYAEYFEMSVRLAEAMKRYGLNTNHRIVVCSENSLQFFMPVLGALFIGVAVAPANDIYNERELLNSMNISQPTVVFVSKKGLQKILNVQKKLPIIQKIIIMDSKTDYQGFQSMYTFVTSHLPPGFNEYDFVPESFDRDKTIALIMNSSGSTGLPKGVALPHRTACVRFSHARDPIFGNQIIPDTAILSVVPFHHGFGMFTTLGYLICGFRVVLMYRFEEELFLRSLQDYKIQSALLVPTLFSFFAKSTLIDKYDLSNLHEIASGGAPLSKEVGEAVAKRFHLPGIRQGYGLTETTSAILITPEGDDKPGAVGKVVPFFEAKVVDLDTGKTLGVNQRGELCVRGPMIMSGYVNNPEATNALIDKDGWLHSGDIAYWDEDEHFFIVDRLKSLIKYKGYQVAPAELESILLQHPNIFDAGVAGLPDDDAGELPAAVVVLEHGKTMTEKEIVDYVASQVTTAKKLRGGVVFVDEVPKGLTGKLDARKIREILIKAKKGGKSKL
Outline: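 Quantitative HTS format; KM concentrations of both substrates. Purified P. pyralis FLuc activity quantified from luminescence images.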

[6] = qHTS assay to identify small molecule agonists of the constitutive androstane receptor (CAR) signaling pathway - cell viability counter screen (AID 1224836); also: nearly all actives have a fitted effect of over 45% in size; also: potency is read from the fitted curve at half-maximal effect
Outline: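 Fluorescence from CellTiter-Fluor indicates live cells after 23 h exposure. The human hepatoma line expresses hCAR and a CYP2B6-2.2kb reporter. Incubation medium contains 0.75 uM PK11195 (final).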

[7] = qHTS assay to identify small molecule antagonists of the constitutive androstane receptor (CAR) signaling pathway - cell viability counter screen (AID 1224837); also: nearly all actives have a fitted effect of over 45% in size
Outline: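 Cytotoxicity counter-screen: CellTiter-Fluor fluorescence after 23 h compound exposure (15-point qHTS) in double-stable HepG2-CYP2B6-hCAR cells, with 50 nM CITCO added.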

[8] = biological target: Nuclear receptor subfamily 1 group I member 3 (Homo sapiens) (UniProt Q14994); test: qHTS assay to identify small molecule antagonists of the constitutive androstane receptor (CAR) signaling pathway (AID 1224838);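 also: HepG2 cells stably expressing hCAR with CYP2B6 luciferase reporter stimulated by CITCO; nearly all actives have a fitted effect of over 40% in size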
Nuclear receptor subfamily 1 group I member 3 (Homo sapiens), sequence (Q14994 whole entry, looked up): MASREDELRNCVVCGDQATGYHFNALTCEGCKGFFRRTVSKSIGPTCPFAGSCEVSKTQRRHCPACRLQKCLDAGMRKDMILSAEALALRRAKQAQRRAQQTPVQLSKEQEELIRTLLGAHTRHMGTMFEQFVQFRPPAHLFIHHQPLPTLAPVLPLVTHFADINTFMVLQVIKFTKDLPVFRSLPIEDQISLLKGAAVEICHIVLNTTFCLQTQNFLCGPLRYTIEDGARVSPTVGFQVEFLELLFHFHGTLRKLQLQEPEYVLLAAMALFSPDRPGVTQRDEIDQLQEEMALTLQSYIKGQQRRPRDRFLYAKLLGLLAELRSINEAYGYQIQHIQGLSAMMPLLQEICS
Outline: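 Antagonism measured as luciferase signal (ONE-Glo, 30 min, room temperature) in CAR-stimulated cells: HepG2-CYP2B6-hCAR double-stable line exposed 24 hr at 37 C to compound in a 15-point series plus 50 nM CITCO.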

[9] = biological target: Nuclear receptor subfamily 1 group I member 3 (Homo sapiens) (UniProt Q14994); test: qHTS assay to identify small molecule agonists of the constitutive androstane receptor (CAR) signaling pathway (AID 1224839);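 also: HepG2 cells stably carrying human CAR and a CYP2B6 luciferase reporter; nearly all actives have a fitted effect of over 15% in size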
Outline: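 Stable hCAR/CYP2B6-2.2kb HepG2 line in DMEM with 10% FBS; compounds (15 concentrations) and 0.75 uM PK11195 final, 24 h at 37 C/5% CO2, then ONE-Glo luminescence after 30 min.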

[10] = qHTS assay to identify small molecule antagonists of the estrogen related receptor signaling pathway with the pleiotropic PPARgamma coactivator (PGC) from Tox21 10K library - cell viability counter screen (AID 1224840; active = well fitted cell-killing curve with a large enough effect in the repeat runs, not every such curve was filed as active; also: nearly all actives have a fitted effect of over 40% in size)
Outline: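 Counter-screen for cytotoxicity: after 17.5 h compound exposure at 37 C, CellTiter-Fluor reagent added to PGC/ERR cells for 30 min and fluorescence read. Cells were seeded at 2,000 per well 6 h before dosing.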

[11] = biological target: Thyrotropin receptor (Homo sapiens) (UniProt P16473); test: qHTS assay to identify small molecule agonists of the thyroid stimulating hormone receptor (TSHR) signaling pathway (AID 1224843; calls by dose curve; also: nearly all actives have a fitted effect of over 45% in size)
Thyrotropin receptor (Homo sapiens), sequence (P16473 whole entry, looked up): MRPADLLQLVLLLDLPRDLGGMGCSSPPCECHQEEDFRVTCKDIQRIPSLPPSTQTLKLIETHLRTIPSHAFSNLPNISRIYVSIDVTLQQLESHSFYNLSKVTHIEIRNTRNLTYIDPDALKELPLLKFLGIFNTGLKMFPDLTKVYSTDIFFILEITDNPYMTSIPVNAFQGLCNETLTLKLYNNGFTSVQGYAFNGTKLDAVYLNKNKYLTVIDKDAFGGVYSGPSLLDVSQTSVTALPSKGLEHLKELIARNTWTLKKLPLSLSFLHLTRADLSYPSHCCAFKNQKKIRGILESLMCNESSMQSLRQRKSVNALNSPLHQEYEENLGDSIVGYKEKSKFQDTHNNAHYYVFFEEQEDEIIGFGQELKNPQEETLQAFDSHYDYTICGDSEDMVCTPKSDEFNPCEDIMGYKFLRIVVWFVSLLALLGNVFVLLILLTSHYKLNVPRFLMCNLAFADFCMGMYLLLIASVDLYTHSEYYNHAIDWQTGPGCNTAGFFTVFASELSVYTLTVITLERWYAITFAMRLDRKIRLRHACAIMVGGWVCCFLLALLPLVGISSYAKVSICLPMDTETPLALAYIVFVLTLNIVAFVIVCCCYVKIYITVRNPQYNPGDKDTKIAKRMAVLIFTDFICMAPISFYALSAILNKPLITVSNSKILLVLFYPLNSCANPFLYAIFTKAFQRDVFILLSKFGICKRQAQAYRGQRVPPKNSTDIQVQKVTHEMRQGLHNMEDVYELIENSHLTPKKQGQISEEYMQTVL
Outline: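 Compounds are titrated over 15 concentrations, in triplicate, onto TSHR-HEK293 cells seeded at 800/well. Plates sit 30 min at room temperature before cAMP-d2 and anti-cAMP cryptate are added; signal is read after a further hour.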

[12] = qHTS assay to identify small molecule antagonists of the estrogen related receptor (ERR) signaling pathway from Tox21 library - cell viability counter screen (AID 1224834); also: nearly all actives have a fitted effect of over 30% in size; also: potency is read from the fitted curve at half-maximal effect
Outline: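 CellTiter-Fluor fluorescence, read after 30 min at 37 C, measures viability of ERR cells. Cells plated at 2,000/well and incubated 6 h before pin-tool compound addition, then exposed 17.5 hours at 37 C.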

[13] = qHTS assay to identify small molecule antagonists of the estrogen related receptor (ERR) signaling pathway - cell viability counter screen (AID 1224818);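 also: viability measured after 17.5 h of compound exposure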
Outline: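 Cytotoxicity counter screen: fluorescence from CellTiter-Fluor, added after 17.5 h compound exposure at 37 C and read 30 min later. ERR cell line seeded at 2,000 cells/well, preincubated 6 h before dosing.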

[14] = qHTS assay to identify small molecule antagonists of the estrogen related receptor (ERR) signaling pathway (AID 1224819;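 also: luminescence from an ERR-driven luciferase reporter measured with One-Glo reagent; nearly all actives have a fitted effect of over 50% in size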)
Outline: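 LOPAC library screened for antagonism as reduced One-Glo luminescence in ERR reporter cells (2,000/well). Compounds were added after 6 h pre-incubation and left 18 h at 37C; reading followed a 30 min room-temperature reagent step.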

[15] = qHTS assay to identify small molecule agonists of the estrogen related receptor (ERR) signaling pathway (AID 1224820)
Outline: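 An ERR cell line provided by NTP was seeded at 2,000 cells per well and allowed to settle for 6 h before compounds in DMSO were added. After 18 h at 37 C, luciferase activity was measured by One-Glo luminescence.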

[16] = test system: estrogen-related receptor alpha (ERRalpha) with PGC-1alpha coactivator, human; test: qHTS assay to identify small molecule antagonists of the estrogen related receptor signaling pathway with the pleiotropic PPARgamma coactivator (PGC) (AID 1224821; calls by dose curve;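 also: lower luminescence signal means antagonism of PGC/ERR signalling; nearly all actives have a fitted effect of over 50% in size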)
Outline: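 A PGC/ERR cell line supplied by NTP is seeded, allowed 6 h at 37 C, and treated with test compounds in DMSO for 18 h. Signal is then measured as luciferase luminescence using One-Glo.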

[17] = qHTS assay to identify small molecule antagonists of the estrogen related receptor signaling pathway with the pleiotropic PPARgamma coactivator (PGC) cell viability counter screen (AID 1224822)
Outline: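 Viability counter-screen read by fluorescence intensity after 30 min with CellTiter-Fluor at 37 C; PGC/ERR reporter cells were exposed to compounds for 17.5 h at 37 C following a 6 h preincubation.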

[18] = qHTS assay to identify small molecule agonists of the estrogen related receptor signaling pathway with the pleiotropic PPARgamma coactivator (PGC) (AID 1224823)
Outline: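 Compounds dissolved in DMSO are added by pin tool to PGC/ERR cells that have settled for 6 h, and incubation continues 18 h at 37 C. Reporter output is measured as One-Glo luminescence.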

Row | SMILES | Potency [1] | Potency [2] | Potency [3] | Potency [4] | Potency [5] | Potency [6] | Potency [7] | Potency [8] | Potency [9] | Potency [10] | Potency [11] | Potency [12] | outcome [13] | Potency [14] | outcome [15] | Potency [16] | Potency [17] | outcome [18]
1 | COC(=O)/C=C\C(=O)OC | inactive | inactive | inactive | inactive | inactive | inactive | inactive | inactive | inactive | inactive | inactive |  |  |  |  |  |  | 
2 | COc1c(Cl)ccc(Cl)c1C(=O)O | inactive | inactive | inactive | inactive | inactive | inactive | inactive | inactive | inactive | inactive | inactive |  |  |  |  |  |  | 
3 | CC/C(C)=N/O | inactive | inactive | inactive | inactive | inactive | inactive | inactive | inactive | inactive | inactive |  |  |  |  |  |  |  | 
4 | Nc1cccc(C(F)(F)F)c1 | inactive | inactive | inactive | inactive | inactive | inactive | inactive |  |  | inactive |  |  |  |  |  |  |  | 
5 | N#CCC(=O)O | inactive | inactive | inactive | inactive | inactive | inactive | inactive | inactive |  | inactive | inactive |  |  |  |  |  |  | 
6 | COc1ccc([C@@H]2CC(=O)c3c(O)cc(O[C@@H]4O[C@H](CO[C@@H]5O[C@@H](C)[C@H](O)[C@@H](O)[C@H]5O)[C@@H](O)[C@H](O)[C@H]4O)cc3O2)cc1OC | inactive | inactive | inactive | inactive |  | inactive | inactive | inactive | inactive | inactive | inactive | inactive |  |  |  |  |  | 
7 | OC[C@H]1O[C@@H](Oc2ccc(O)cc2)[C@H](O)[C@@H](O)[C@@H]1O | inactive | inactive | inactive | inactive | inactive | inactive | inactive |  |  | inactive | inactive | inactive |  |  |  |  |  | 
8 | CCOC(=O)CC(=O)OCC | inactive | inactive | inactive | inactive | inactive | inactive | inactive |  |  | inactive | inactive |  |  |  |  |  |  | 
9 | C=C1C[C@]23C[C@@]1(O)CC[C@H]2[C@@]12C=C[C@H](O)[C@@](C)(C(=O)O1)[C@H]2[C@@H]3C(=O)O | inactive | inactive | inactive | inactive | inactive |  |  |  |  | inactive | inactive | inactive |  |  |  |  |  | 
10 | COc1c2ccoc2cc2oc(=O)ccc12 | inactive | inactive | inactive | inactive | inactive | inactive | inactive | inactive |  | inactive | inactive |  |  |  |  |  |  | 
11 | CC(CN1c2ccccc2Sc2ccccc21)N(C)C (stereo not drawn) | 55.5 µM (active) and inactive | inactive | 27.6 µM (active) and 48.6 µM (active) and 26.6 µM (active) |  | inactive | 54.5 µM (active) |  | inactive | inactive |  |  | 69.3 µM (active) and 61.1 µM (active) | inactive | inactive | inactive | inactive | inactive | inactive
12 | NC(=O)NC(N)=O | inactive | inactive | inactive | inactive | inactive | inactive | inactive | inactive | inactive | inactive | inactive |  |  |  |  |  |  | 

— PubChem BioAssay (Tox21)
